Drawing on ChEMBL document CHEMBL1961873, “Compounds: GSK PKIS; Assays: Nanosyn kinase panel” (2012), this text covers inhibition for 1 compound.

For assay [1], the target named is Sphingosine kinase 1 (Homo sapiens) (UniProt Q9NYA1). Particulars: at 1 µM.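 Further: mean SPHK1 inhibition value reported from the GSK PKIS kinase panel screen.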
For assay [2], the target named is T1, Sphingosine kinase 2 (Homo sapiens) (UniProt Q9NRA0).
T1 sequence (whole entry): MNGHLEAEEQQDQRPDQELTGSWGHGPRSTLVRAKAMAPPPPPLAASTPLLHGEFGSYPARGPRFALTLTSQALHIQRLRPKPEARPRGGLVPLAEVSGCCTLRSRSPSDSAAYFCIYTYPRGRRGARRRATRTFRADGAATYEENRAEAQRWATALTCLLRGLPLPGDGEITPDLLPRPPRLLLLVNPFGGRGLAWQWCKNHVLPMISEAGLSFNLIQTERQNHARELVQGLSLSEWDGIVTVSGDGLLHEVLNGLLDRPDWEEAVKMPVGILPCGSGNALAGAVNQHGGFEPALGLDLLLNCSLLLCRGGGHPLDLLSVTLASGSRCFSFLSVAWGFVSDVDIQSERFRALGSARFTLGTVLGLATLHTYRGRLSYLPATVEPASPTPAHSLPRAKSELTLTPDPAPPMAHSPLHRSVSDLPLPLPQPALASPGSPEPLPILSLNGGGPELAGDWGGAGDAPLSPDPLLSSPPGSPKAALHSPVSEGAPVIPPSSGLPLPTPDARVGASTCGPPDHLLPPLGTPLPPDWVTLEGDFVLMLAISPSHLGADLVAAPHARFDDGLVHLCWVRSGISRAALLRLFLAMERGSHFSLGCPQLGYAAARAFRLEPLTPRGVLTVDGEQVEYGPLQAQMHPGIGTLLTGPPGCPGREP
The following applies: at 0.1 µM.

In assay [3] the target is T1, Sphingosine kinase 2 (Homo sapiens). Particulars: at 1 µM.
In assay [4] the target is Casein kinase II subunit alpha (Homo sapiens) (UniProt P68400). The following applies: at 0.1 µM.
Assay [5] has the same target. The following applies: at 1 µM.
The target of assay [6] is T2, Inhibitor of nuclear factor kappa-B kinase subunit alpha (Homo sapiens) (UniProt O15111).
T2 sequence (whole entry): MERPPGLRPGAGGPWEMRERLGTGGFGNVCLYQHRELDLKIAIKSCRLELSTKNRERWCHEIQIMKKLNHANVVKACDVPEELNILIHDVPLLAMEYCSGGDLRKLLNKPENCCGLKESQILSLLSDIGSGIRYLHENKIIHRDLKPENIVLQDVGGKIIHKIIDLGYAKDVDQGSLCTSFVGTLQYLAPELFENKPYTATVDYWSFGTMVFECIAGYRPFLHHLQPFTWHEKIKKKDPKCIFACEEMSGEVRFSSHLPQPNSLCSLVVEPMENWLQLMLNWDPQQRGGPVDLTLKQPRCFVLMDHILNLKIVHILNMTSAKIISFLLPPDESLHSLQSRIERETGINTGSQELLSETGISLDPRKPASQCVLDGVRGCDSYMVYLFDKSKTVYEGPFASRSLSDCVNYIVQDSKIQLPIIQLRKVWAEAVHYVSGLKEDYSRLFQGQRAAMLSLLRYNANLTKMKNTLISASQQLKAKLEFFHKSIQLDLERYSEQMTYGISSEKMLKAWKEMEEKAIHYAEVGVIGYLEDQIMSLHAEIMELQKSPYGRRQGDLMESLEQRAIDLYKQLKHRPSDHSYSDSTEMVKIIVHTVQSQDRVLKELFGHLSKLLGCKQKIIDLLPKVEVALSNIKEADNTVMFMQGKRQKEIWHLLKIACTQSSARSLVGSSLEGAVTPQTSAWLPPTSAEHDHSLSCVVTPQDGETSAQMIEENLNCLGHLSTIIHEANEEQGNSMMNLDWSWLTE
Particulars: at 0.1 µM.

Assay [7] deals with T2, Inhibitor of nuclear factor kappa-B kinase subunit alpha (Homo sapiens). The following applies: at 1 µM.
For assay [8], the target named is T3, Inhibitor of nuclear factor kappa-B kinase subunit beta (Homo sapiens) (UniProt O14920).
T3 sequence (whole entry): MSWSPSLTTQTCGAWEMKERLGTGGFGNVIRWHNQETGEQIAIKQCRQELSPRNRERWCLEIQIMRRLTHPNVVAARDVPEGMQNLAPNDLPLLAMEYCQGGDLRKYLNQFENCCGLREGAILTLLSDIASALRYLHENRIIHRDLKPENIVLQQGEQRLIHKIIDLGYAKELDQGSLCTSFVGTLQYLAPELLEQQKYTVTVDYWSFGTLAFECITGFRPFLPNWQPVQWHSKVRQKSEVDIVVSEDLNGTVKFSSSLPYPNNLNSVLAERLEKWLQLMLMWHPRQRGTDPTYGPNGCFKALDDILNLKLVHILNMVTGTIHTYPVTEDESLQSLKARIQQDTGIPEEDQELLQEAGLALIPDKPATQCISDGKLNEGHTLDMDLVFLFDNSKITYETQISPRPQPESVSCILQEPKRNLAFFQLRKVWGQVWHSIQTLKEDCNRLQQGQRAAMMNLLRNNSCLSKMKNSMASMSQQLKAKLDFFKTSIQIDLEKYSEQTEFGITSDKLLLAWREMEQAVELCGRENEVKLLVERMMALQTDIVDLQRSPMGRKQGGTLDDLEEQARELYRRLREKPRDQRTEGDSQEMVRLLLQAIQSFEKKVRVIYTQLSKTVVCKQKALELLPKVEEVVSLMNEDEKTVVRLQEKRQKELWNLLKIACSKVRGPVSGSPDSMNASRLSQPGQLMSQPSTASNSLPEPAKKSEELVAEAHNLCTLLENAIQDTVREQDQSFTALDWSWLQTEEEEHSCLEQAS
The following applies: at 0.1 µM.

For assay [9], the target named is T3, Inhibitor of nuclear factor kappa-B kinase subunit beta (Homo sapiens). The following applies: at 1 µM.
The target of assay [10] is T4, Inhibitor of nuclear factor kappa-B kinase subunit epsilon (Homo sapiens) (UniProt Q14164).
T4 sequence (whole entry): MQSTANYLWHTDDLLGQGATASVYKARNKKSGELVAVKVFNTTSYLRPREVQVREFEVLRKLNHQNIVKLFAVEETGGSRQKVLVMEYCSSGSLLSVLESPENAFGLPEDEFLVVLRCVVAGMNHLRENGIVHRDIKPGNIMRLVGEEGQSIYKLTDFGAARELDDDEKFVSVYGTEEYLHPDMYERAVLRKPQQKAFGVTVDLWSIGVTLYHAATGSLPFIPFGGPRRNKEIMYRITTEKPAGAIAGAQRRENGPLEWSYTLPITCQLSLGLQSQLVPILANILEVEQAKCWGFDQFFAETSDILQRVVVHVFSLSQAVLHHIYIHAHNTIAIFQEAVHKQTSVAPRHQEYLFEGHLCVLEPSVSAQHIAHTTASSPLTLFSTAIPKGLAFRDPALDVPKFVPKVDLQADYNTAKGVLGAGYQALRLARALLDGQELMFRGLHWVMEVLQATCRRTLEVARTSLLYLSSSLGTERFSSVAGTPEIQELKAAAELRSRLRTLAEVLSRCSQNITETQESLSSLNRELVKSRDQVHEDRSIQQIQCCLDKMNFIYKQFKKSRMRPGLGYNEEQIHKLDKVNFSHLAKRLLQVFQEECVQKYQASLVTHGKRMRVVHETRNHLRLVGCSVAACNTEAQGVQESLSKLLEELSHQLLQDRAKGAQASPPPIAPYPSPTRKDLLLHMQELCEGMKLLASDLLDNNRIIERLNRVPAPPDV
Particulars: at 0.1 µM.

Assay [11] addresses T4, Inhibitor of nuclear factor kappa-B kinase subunit epsilon (Homo sapiens). Particulars: at 1 µM.
For assay [12], the target named is T5, Serine/threonine-protein kinase Nek1 (Homo sapiens) (UniProt Q96PY6).
T5 sequence (whole entry): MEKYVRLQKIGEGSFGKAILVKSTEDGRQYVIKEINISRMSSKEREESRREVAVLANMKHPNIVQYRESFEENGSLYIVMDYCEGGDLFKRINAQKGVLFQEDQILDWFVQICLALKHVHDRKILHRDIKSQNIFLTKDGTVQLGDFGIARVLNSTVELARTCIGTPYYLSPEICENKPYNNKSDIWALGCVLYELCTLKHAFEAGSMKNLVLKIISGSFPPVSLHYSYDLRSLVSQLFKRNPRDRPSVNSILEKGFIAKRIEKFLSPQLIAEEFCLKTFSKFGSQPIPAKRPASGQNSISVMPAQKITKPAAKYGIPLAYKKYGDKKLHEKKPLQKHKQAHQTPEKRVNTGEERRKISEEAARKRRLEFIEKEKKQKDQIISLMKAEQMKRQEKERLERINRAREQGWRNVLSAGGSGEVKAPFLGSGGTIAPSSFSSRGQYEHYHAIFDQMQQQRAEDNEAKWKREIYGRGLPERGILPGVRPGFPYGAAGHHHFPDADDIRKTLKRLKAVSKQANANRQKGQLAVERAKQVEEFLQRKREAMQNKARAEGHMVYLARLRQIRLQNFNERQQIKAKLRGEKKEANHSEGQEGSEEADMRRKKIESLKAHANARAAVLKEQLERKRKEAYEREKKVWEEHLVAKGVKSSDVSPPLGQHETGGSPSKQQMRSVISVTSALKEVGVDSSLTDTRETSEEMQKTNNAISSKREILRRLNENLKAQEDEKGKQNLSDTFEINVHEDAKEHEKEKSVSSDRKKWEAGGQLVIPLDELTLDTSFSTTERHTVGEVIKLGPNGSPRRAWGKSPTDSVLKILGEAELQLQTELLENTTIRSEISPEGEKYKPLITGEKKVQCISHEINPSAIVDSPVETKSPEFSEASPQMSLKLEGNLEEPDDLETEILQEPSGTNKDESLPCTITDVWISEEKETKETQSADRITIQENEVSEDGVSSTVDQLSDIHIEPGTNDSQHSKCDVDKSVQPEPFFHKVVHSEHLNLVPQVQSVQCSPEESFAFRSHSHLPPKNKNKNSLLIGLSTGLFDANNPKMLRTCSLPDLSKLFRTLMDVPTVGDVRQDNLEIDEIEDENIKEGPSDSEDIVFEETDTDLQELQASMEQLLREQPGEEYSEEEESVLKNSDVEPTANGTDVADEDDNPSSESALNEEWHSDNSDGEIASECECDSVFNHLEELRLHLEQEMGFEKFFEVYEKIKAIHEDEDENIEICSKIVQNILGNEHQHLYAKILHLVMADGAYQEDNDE
The following applies: at 0.1 µM.

The target of assay [13] is T5, Serine/threonine-protein kinase Nek1 (Homo sapiens). The following applies: at 1 µM.
Assay [14] has as its target T6, Serine/threonine-protein kinase Nek2 (Homo sapiens) (UniProt P51955).
T6 sequence (whole entry): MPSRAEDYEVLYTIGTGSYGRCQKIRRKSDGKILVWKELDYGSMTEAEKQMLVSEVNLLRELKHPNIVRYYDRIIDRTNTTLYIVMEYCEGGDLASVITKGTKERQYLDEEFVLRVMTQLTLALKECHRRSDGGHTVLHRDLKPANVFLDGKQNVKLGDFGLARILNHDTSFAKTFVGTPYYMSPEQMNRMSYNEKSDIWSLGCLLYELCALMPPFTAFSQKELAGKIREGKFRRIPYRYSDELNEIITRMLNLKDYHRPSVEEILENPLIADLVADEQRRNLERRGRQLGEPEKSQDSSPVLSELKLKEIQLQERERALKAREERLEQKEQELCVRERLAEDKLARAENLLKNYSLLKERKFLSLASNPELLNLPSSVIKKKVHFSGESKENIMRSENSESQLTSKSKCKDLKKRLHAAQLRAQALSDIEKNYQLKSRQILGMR
The following applies: at 0.1 µM.

Assay [15] deals with T6, Serine/threonine-protein kinase Nek2 (Homo sapiens). Particulars: at 1 µM.
In assay [16] the target is Serine/threonine-protein kinase Nek6 (Homo sapiens) (UniProt Q9HC98). The following applies: at 0.1 µM.
Assay [17] shares this target. Particulars: at 1 µM.
Assay [18] concerns the target Serine/threonine-protein kinase Nek7 (Homo sapiens) (UniProt Q8TDX7). Particulars: at 0.1 µM.
Assay [19] has the same target. Particulars: at 1 µM.
Assay [20] has as its target T7, Serine/threonine-protein kinase Nek9 (Homo sapiens) (UniProt Q8TD19).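 Further: reported value is the mean percent inhibition of NEK9.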
T7 sequence (whole entry): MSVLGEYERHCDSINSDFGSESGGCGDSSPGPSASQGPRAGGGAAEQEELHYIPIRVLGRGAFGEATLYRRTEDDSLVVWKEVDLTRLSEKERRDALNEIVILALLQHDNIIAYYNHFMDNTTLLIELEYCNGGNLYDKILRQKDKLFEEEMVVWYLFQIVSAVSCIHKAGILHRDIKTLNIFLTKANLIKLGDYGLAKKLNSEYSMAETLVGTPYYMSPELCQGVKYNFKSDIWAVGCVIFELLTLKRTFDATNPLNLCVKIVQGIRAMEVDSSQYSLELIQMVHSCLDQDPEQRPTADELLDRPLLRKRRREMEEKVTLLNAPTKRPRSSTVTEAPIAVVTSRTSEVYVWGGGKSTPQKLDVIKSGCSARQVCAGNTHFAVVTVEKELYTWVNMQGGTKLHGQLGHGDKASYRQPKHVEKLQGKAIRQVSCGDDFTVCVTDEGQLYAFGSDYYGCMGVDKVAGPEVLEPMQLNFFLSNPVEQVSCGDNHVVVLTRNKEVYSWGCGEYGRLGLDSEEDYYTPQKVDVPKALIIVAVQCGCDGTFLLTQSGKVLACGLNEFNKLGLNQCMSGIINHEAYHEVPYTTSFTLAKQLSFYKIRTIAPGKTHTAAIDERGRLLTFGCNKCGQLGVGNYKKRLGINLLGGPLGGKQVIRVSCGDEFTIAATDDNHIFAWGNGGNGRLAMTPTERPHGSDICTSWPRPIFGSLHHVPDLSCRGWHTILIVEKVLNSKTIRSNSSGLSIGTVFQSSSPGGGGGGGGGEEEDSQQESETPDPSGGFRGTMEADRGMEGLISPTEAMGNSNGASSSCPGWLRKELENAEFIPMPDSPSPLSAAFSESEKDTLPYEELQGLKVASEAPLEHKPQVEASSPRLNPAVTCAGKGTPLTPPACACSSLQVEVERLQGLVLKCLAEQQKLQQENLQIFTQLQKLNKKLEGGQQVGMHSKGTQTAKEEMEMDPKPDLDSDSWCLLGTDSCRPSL
The following applies: at 0.1 µM.

Chain of Serine/threonine-protein kinase Nek7 (Homo sapiens) (Q8TDX7 whole entry, looked up): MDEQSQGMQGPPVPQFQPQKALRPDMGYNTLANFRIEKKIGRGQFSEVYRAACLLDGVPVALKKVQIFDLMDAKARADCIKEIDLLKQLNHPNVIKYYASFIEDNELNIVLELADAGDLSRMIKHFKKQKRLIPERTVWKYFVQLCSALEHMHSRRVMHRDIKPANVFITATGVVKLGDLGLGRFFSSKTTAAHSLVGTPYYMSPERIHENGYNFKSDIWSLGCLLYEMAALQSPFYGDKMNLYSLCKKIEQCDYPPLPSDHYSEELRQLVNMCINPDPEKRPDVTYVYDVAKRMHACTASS
Chain of Casein kinase II subunit alpha (Homo sapiens) (P68400 whole entry, looked up): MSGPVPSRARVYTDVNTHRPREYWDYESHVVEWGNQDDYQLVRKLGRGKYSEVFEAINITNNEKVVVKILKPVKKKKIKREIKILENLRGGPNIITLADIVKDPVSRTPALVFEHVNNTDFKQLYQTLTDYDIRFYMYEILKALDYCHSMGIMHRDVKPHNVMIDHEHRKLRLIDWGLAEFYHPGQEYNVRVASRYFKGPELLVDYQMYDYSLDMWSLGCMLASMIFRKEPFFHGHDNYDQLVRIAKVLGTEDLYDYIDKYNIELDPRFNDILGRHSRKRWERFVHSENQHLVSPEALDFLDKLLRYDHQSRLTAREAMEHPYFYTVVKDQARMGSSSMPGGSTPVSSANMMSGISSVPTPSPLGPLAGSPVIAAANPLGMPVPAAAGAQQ
Chain of Serine/threonine-protein kinase Nek6 (Homo sapiens) (Q9HC98 whole entry): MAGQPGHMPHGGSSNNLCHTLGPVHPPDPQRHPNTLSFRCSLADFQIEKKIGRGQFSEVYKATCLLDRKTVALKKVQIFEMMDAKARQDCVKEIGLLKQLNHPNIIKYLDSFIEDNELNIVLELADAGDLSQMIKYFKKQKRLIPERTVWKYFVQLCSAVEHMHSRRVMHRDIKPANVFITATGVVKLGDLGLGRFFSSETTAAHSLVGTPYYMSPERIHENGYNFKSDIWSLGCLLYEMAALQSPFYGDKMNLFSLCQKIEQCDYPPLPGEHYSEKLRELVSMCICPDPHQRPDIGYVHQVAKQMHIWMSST
Chain of Sphingosine kinase 1 (Homo sapiens) (Q9NYA1 whole entry): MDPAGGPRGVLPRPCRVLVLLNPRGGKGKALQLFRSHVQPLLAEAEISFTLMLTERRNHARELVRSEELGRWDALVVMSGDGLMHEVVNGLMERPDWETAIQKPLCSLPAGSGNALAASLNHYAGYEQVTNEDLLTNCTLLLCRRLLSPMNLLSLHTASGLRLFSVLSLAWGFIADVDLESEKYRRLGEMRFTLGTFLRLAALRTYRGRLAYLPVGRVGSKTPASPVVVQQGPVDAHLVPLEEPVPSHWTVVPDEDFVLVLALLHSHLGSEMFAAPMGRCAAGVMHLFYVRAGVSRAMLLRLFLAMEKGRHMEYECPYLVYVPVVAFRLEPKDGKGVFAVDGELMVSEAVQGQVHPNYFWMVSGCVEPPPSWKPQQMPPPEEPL

As for `N#Cc1ccc2c(-c3ccnc(NC4CC4)n3)c(-c3ccc(F)cc3)nn2c1`, the inhibition in [1] is 0.88%; in assay [2] it was -0.39%; in [3], 0.05%; in assay [4] it was 2.7%; in assay [5], 1.8%; in [6], 3.97%. Moreover, the inhibition in [7] was -0.5%; in assay [8], 2.19%; in assay [9], 0.5%; in assay [10], 1.8%; in assay [11], 3.7%; in assay [12], 0.87%. Further, the inhibition amounted to 2.03% in assay [13]; 2.22% in [14]; 1.83% in assay [15]; 1.63% in [16]; 1.52% in assay [17]; 1.73% in [18]. In addition, the inhibition came out at 2.38% in [19] and 3.27% in assay [20].

The term inhibition denotes the change of the read-out against control, counted positive when it falls.
